A selection: hits, their analogues and other compounds. The true share with any hit is near 20%.
Pf growth 48h: Primary qHTS for delayed death inhibitors of the malarial parasite plastid, 48 hour incubation | hit rate 5.9% among 310,000 | P. falciparum luciferase growth in erythrocytes, 48 h | AID 504832, 2011 | Potency, µM (titrated, usually from 28.7 µM), for the others: top-dose activity change, negative = inhibition, actives largely listed as inhibitors; note: potency is the fitted concentration of half-maximal effect; % is set by controls: 0 for no effect and ±100 for the full control effect
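Parasite viability was followed by luminescence of a genomically integrated firefly luciferase. Cultures held 0.1% parasitemia at 2% hematocrit (final), incubated under 5% CO2 at 37 C.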
HCMV inh: qHTS Assay for inhibitors of the human cytomegalovirus (HCMV); AID 1259415, 2018; HFF cells, HCMV-luciferase reporter, 72 h; hits give low values; activity change, negative = inhibition, % at 57.5 µM; hit rate 4.5% among 410,000; in the data active = activity change below about -60%; inconclusive = no clear call, values can overlap the other calls; inactive = above about -39%; note: % is set by controls: 0 for no effect and ±100 for the full control effect
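Compounds were evaluated in HFFs infected with an HCMV luciferase reporter virus (MOI 1 PFU/cell). Luciferase in lysates collected 72 h post infection served as the replication measure.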
Pf growth 96h: Primary qHTS for delayed death inhibitors of the malarial parasite plastid, 96 hour incubation; Potency, µM (titrated, usually from 28.7 µM), inactives show at the top dose activity change, negative = inhibition, actives largely listed as inhibitors; hit rate 6.9% among 320,000; P. falciparum luciferase reporter growth, 96 h; note: potency is the fitted concentration of half-maximal effect; % is set by controls: 0 for no effect and ±100 for the full control effect
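Erythrocytes infected with luciferase-expressing P. falciparum were dispensed at 2% hematocrit and 0.05% parasitemia (final), then incubated with compounds 96 hours at 37 C in 5% CO2. Luminescence after detection reagent addition reported growth.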
Shiga inhibitor: A qHTS for Small Molecule Inhibitors of Shiga Toxin; Vero cells, Shiga toxin protein synthesis inhibition reporter; inhibition, % at 38.7 µM; hit rate 9.2% among 290,000; AID 2315, 2010; in the data active = inhibition mostly above about 28%, no sharp cut-off; inactive = mostly below about 43%; note: 0% is about no effect
Cycloheximide cs: Cycloheximide Counterscreen for Small Molecule Inhibitors of Shiga Toxin; cell reporter, cycloheximide protein synthesis inhibition counterscreen; max response, %; hit rate 12% among 300,000; in the data active = max response mostly above about 13%, no sharp cut-off; inactive = mostly below about 14%; note: read at 38.3 µM for the half of the compounds with a filed dose; 0% is about no effect
* marks the source's active call; other numbers are inactive results; i = inactive; u = inconclusive; x = not tested or not shown; + = active, no number. Unless noted, calls come from the whole dose curve; as a rule, active = well fitted inhibition curve with a large enough effect; inconclusive = small, poorly fitted or top-dose-only effect, or another doubt; inactive = no such curve, though single readings can be large or run the other way.

SMILES	Pf growth 48h	HCMV inh	Pf growth 96h	Shiga inhibitor	Cycloheximide cs
CCc1cc(=O)oc2cc(C)cc(OCC(=O)NCc3ccncc3)c12	-0.5%	-18.9	-12.4%	-8.2	2.5
CCOC(=O)c1ccc2ncc(C(=O)OCC)c(NCCc3ccc(OC)c(OC)c3)c2c1	x	-12.1	x	x	x
CCN(CC)c1ccc(NC(=O)c2sc3ccccc3c2Cl)cc1	x	31.3	x	x	x
O=C1CS/C(=N/N=C2CCCC2)N1	-13.7%	u	3.29µM*	6.9	-5.6
CN(CC(=O)Nc1cccnc1)S(=O)(=O)c1ccc(Br)cc1	-1.4%	20.1	1.5%	-33.8	-1.1
COc1cccc(Cn2c(Oc3ccccc3)nc3c2c(=O)n(C)c(=O)n3C)c1	0.657µM*	-34.3	u	-7.2	-4.5
O=C1c2ccccc2C(=O)N1c1cccc(-c2nc3ccccc3o2)c1	12.9%	-39.3	x	3.0	0.5
Cc1cc(C)cc(NC(=O)C(Sc2ncnc3ccccc23)c2ccccc2)c1 (centres undefined)	11.7µM*	29.3	3.29µM*	25.4	-1.2
Cc1ccc(N=c2oc3cc(O)ccc3cc2C(N)=O)cc1	-1.1%	-79.9*	25.3%	80.9*	56.3*
CCC(O)C1CCN(Cc2cn(Cc3ccccc3)nc2-c2cc3ccccc3o2)CC1 (centres undefined)	5.22µM*	-61.3*	0.0%	-9.2	-4.1
CCCc1ccc(OCc2nc(-c3ccc(NC(=O)c4ccco4)cc3)no2)cc1	u	u	u	56.5	47.0*
CC(=O)Nc1ccc(OC/C=C(\C)Cl)cc1	0.0%	-2.4	-16.1%	30.5	16.5*
CCc1cccc(CC)c1NC(=S)NC(C)c1ccccc1 (centres undefined)	u	-72.1*	0.0%	-13.7	-2.6
CC[n+]1c(/C=C/N(C)c2ccccc2)oc2ccc(F)cc21	2.94µM*	-84.8*	u	9.3	0.3
C=C1CCC[C@]2(C)C[C@H]3OC(=O)C(CNC(CC)CO)[C@H]3CC12 (some centres undefined)	-29.5%	-21.6	u	-8.7	-6.5
CCOC(=O)C1=C(O)CCn2c1nc1ccccc12	26.7%	-107.4*	97.0%	23.3	-0.1
Cc1nonc1OC(C)CNc1ccc([N+](=O)[O-])cc1 (centres undefined)	3.7µM*	-10.6	23.7%	-14.5	7.7
Nc1c(N(Cc2ccco2)C(=O)c2ccccc2F)c(=O)[nH]c(=O)n1Cc1ccccc1	u	-17.7	-0.5%	x	x
NC(=O)CSc1nc2sc(-c3ccccc3)cc2c(=O)n1N	48.0%	-26.4	u	33.8	26.3*
CC1CCN(c2c(NCC3CCC(C(=O)NCc4ccccc4)CC3)c(=O)c2=O)CC1 (centres undefined)	0.9%	40.4	18.2%	-16.3	-2.6
N#Cc1ccsc1NC(=O)COC(=O)c1ccc2ccccc2c1	84.3%	68.7	39.5%	+	54.1*
C#CCOCCOCCOCCNc1nc(N2CCN(C(=O)Cn3cc(CCO)nn3)CC2)nc(N2CCN(C(=O)[C@H]([C@@H](C)CC)n3cc(CCCCN)nn3)CC2)n1	x	-27.7	x	x	x
C=C1N[C@]2(C(=O)COC(C)=O)[C@@H](C[C@H]3[C@@H]4CCC5=CC(=O)C=C[C@]5(C)[C@H]4[C@@H](O)C[C@@]32C)O1	u	x	9.53µM*	x	x
Cc1c(C(=O)Nc2ccc(F)cc2F)sc2nc3n(c(=O)c12)N=C(c1ccccc1)CS3	x	28.1	x	x	x
COc1ccc(NC(=O)NCc2c(-n3cccc3)sc3c2CCCC3)c(OC)c1	x	-3.8	x	x	x
SMILES	Pf growth 48h	HCMV inh	Pf growth 96h	Shiga inhibitor	Cycloheximide cs
COc1ccc(N=c2oc3c(OC)cccc3cc2C(=O)NCc2ccco2)c(OC)c1	12.0%	x	-8.5%	60.1	23.2*
Clc1cccc(OCCN2CCNCC2)c1	u	-35.0	50.6%	-3.6	-4.0
CN(CC(=O)Nc1ccc(Cl)c(Cl)c1)CC(=O)Nc1ccc2c(c1)OCO2	22.1%	1.5	46.2%	x	x
COC(=O)CCCC(=O)N1CCC(CO)(CCc2ccccc2)CC1	3.4%	59.6	u	3.1	-1.3
O=C(C1CCOCC1)N1CCCC(N2CCN(c3ccc(F)cc3)CC2)C1 (centres undefined)	-10.9%	-2.8	9.2%	-7.8	12.1
COc1ccc(OC)c(C2N=C(N)Nc3nc4ccccc4n32)c1 (centres undefined)	x	13.2	x	x	x
NC(=O)c1c(NC(=O)Cc2ccccc2)sc2c1CCN(Cc1ccccc1)C2	u	-32.2	u	-3.9	-4.1
Fc1ccc(COc2ccc3ccccc3c2CNc2nn[nH]n2)cc1	u	1.7	86.3%	15.7	8.4
COc1ccc(/C=C/C(=O)c2c(O)ccc3c(C)cc(=O)oc23)cc1	10.4µM*	-77.7*	i	-8.1	-2.6
CCOc1ccccc1NC(=S)N(CCCN1CCOCC1)Cc1cn(C)c2ccccc12	11.7µM*	u	u	16.3	7.4
CC(=O)c1cccc(NC(=S)NC(=O)c2cccc(C)c2)c1	141.3%	-13.2	11.5%	82.9*	39.8*
CC(C)NC(=O)c1cc(C2CCCCN2C(=O)c2ccccc2)on1 (centres undefined)	x	25.3	x	x	x
COCCCNC(=O)c1ccc(Cn2c(SCc3ccc(F)cc3)nc3cccnc32)cc1	x	29.1	x	x	x
CCc1ccc(CN(C)CC(=O)Nc2ccc(S(=O)(=O)N3CCOCC3)cc2)cc1	10.4µM*	0.0	u	x	x
O=C(NCc1ccco1)C1CCCN(c2nnc(-n3cccc3)s2)C1 (centres undefined)	-1.9%	-22.2	45.1%	15.8	10.9
COc1cccc(Nc2nnc(SCC(=O)Nc3sccc3C(N)=O)s2)c1	u	u	u	41.0	9.9
CCN(CC)S(=O)(=O)c1cc(C(=O)NC2CCCCC2)ccc1C	34.2%	68.8	-23.1%	104.3*	42.1*
Cn1c2ccccc2c2c(C(=O)N3CCN(c4ccc(F)cc4)CC3)cn(C3CCCCC3)c(=O)c21	x	-23.1	x	x	x
Cc1cc(C(=O)CSc2nnc(-c3cccs3)o2)c(C)n1-c1ccccc1	15.0%	-23.0	u	77.1*	12.1*
COc1cccc(-c2cc(C(=O)Nc3cccc(O)c3)no2)c1	222.1%	85.3	-12.7%	33.3	22.8
Cc1cc(C)c2[nH]c(=O)c(CN(Cc3nnnn3C3CCCC3)C3CCCCC3)cc2c1	-2.2%	x	1.5%	14.7	3.6
COC(=O)c1sccc1NC(=O)Nc1cccc([N+](=O)[O-])c1	25.6%	-19.0	u	-3.3	1.8
O=C(CSc1nnc(-c2cccs2)o1)c1cccs1	140.9%	28.3	6.2%	88.1*	92.8*

Assay outcomes: PubChem, National Center for Advancing Translational Sciences (NCATS)
